The panel holds about 79,000 compounds, 15% with a hit somewhere; the sample as a whole holds those more often. Active and inactive are the calls of the source. No stated cut-off is given here; in the data, active means growth inhibition above about 70%; inactive means the rest.

One test can be described thus: NCI Yeast Anticancer Drug Screen. Data for the CLN2oe strain (AID 163).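 Further: 0% = growth of vehicle-only control cultures.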 The settings on record: S. cerevisiae CLN2oe strain, at 1.2 µM, stronger effect = higher value. A digest of the protocol: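 Cells of an engineered yeast line with disturbed cell-cycle regulation are treated with compound. Inhibition of growth is then calculated relative to the vehicle-treated reference.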
`O=[N+]([O-])c1cc[n+]([O-])cc1`: the growth inhibition was -3% (inactive).
The same measure, in the same setting: the same measure for `CC1(C)CC(=O)C(/C=N/c2nc(-c3ccccc3)cs2)=C(O)C1`: -4% (inactive).
Still for that read-out and setting: for `Nc1nc(N)c2nc(CNc3ccc(C(=O)NC(CCC(=O)O)C(=O)O)cc3F)cnc2n1` (stereo unspecified) the value was -8% (inactive).
On the same count and under the same terms, for `COC(=O)CC1(O)C(/C=C/c2ccccc2)C(C(=O)OC)C(=O)C(C(=O)OC)C1C(=O)OC` (stereo unspecified) the value was -2% (inactive).
Consider `CC(C)(C)c1ccc(NS(=O)(=O)c2ccc(N)cc2)cc1`, for which the growth inhibition was 4% (inactive).
Still for that read-out and setting: the same measure for `CCN(CC)CCNc1ccc([N+](=O)[O-])c2nc3ccccc3c(N)c12`: 5% (inactive).
On the same count and under the same terms, the same measure for `CCCCN(CCCC)C(=O)/C=C/c1ccccc1`: -9% (inactive); for `O=c1[nH]c(-c2ccccc2)nc2c1sc1nc3ccccc3n12`: -52% (inactive); for `O=[N+]([O-])c1ccc2c(c1)/C(=N/N=C1c3ccccc3Cc3ccccc31)c1cc([N+](=O)[O-])cc([N+](=O)[O-])c1-2`: 28% (inactive).
For the compound `CC(C)C(C)/C=C\C(C)C1CCC2C3=CC=C4CC(O)CCC4(C)C3CCC21C` (stereo unspecified), the growth inhibition is 0% (inactive).
Same read-out and setting: for `O=C1Nc2ccc(Br)cc2C1=Nc1ccc2c(c1)OCO2` the value was 13% (inactive).
Still for that read-out and setting: for `CCCCOCn1c(=O)[nH]c(=O)c2cc(Br)ccc21` the value was -20% (inactive); for `Cc1ccc(S/C(=C\C(=O)O)c2ccccc2)cc1`, 1% (inactive).
As for `O=[N+]([O-])/C=C/c1cc(Cl)c(/C=C/[N+](=O)[O-])cc1Cl`, the growth inhibition was 22% (inactive).
Take `Cc1cc(S(=O)(=O)Nc2nnc3cnc4ccccc4n23)c(S)cc1Cl`: the growth inhibition was 3% (inactive).
Still for that read-out and setting: the same measure for `O=C(/C=C/c1cc(Cl)cc(Cl)c1O)c1cccc(O)c1`: 9% (inactive); for `NC1CCCCC1N.Nc1c(N=Nc2ccc(-c3ccc(N=Nc4cc(S(=O)(=O)[O-])c5ccccc5c4N)cc3)cc2)cc(S(=O)(=O)[O-])c2ccccc12.[OH3+].[OH3+].[Pt+4]`: 1% (inactive); for `COC(=O)CCC(NC(=S)N/N=C(\C)c1ccccn1)C(=O)OC` (stereo unspecified): 7% (inactive).
As to `NC(=O)C(=O)NNc1ccccc1`, the growth inhibition is -3% (inactive).
The same measure, in the same setting: the same measure for `COc1cc(C2SCC(=O)N2c2ccc(-c3ccc(-n4c(-c5ccccc5)nc5ccccc5c4=O)cc3)cc2)ccc1O` (stereo unspecified): -2% (inactive); for `COc1ccc(/C=C/c2sc3ccccc3[n+]2CCCCI)cc1OC`: -7% (inactive); for `Cc1c(C(C)C)cc(OCCO)cc1C(C)C`: -3% (inactive).
Still for that read-out and setting: for `Cc1cc(NCCCCCCCCNc2cc(C)nc3cc(N)ccc23)c2ccc(N)cc2n1` the value was -18% (inactive); for `C=C(Cl)COC(=O)Nc1cccc(Cl)c1`, 0% (inactive).
The same measure, in the same setting: for `CC(=O)OC1CC2C(C)(C)C(=O)C=C[C@]2(C)C2CCC3(C)C(=CCC3[C@H](CO)C[C@H](O)C(=O)C(C)(C)O)[C@]12C` (stereo partly specified) the value was -41% (inactive); for `COc1ccc(/C=C/C(=O)c2ccccc2)cc1OC`, 12% (inactive); for `COc1c(O)c(C=O)c(Br)c(C=O)c1O`, 2% (inactive).
In the case of `O=[N+]([O-])c1cc(Cl)cnc1Br`, the growth inhibition was -4% (inactive).
Still for that read-out and setting: for `Cc1ccc2c(c1)C1(SC(C)C(=O)N1c1ccc(Cl)cc1)C(=O)N2` (stereo unspecified) the value was -1% (inactive); for `COc1cc(CSc2ccc(O)cc2)cc(O)c1O`, 6% (inactive); for `Cc1ccc2c3ccc4c(c3n(C)c2c1)C(=O)C=CC4=O`, -5% (inactive).
Take `O=C(Nc1ccc(Cl)cc1)Nc1nnc2nc(C(C(=O)c3cccc([N+](=O)[O-])c3Cl)c3nc4nnc(NC(=O)Nc5ccc(Cl)cc5)n4[nH]c3=O)c(=O)[nH]n12`: the growth inhibition is -6% (inactive).
The same measure, in the same setting: the same measure for `O=C(O)C1CC(c2ccccc2)=NN1c1ccccc1` (stereo unspecified): -5% (inactive); for `CCCCc1ccc(-n2c(C)c(COC(=O)NC)c(COC(=O)NC)c2C)cc1`: -23% (inactive); for `CCC(=O)c1cc(C(=O)C(=S)SC)cc(C(=O)C(=S)SC)c1`: 28% (inactive).
Consider `CCn1c(O)c(C=Nc2ccccc2)s/c1=N/Nc1nc(-c2ccccc2)cs1`, for which the growth inhibition was -6% (inactive).
Same read-out and setting: for `Cc1ccccc1N=C(NO)c1ccccc1` the value was -3% (inactive); for `Cc1nc2ccccc2nc1NNc1ccccc1`, -7% (inactive).

The test is the same for the next values; noted with them: S. cerevisiae CLN2oe strain, at 3.7 µM, stronger effect = higher value.
As to `O=[N+]([O-])c1cc[n+]([O-])cc1`, the growth inhibition was -4% (inactive).
Still for that read-out and setting: the same measure for `CC1(C)CC(=O)C(/C=N/c2nc(-c3ccccc3)cs2)=C(O)C1`: -5% (inactive).
Still for that read-out and setting: for `Nc1nc(N)c2nc(CNc3ccc(C(=O)NC(CCC(=O)O)C(=O)O)cc3F)cnc2n1` (stereo unspecified) the value was 13% (inactive); for `COC(=O)CC1(O)C(/C=C/c2ccccc2)C(C(=O)OC)C(=O)C(C(=O)OC)C1C(=O)OC` (stereo unspecified), 1% (inactive).
`CC(C)(C)c1ccc(NS(=O)(=O)c2ccc(N)cc2)cc1`: the growth inhibition is 2% (inactive).
With `CCN(CC)CCNc1ccc([N+](=O)[O-])c2nc3ccccc3c(N)c12`, the growth inhibition is -7% (inactive).
Same read-out and setting: for `CCCCN(CCCC)C(=O)/C=C/c1ccccc1` the value was -6% (inactive); for `O=c1[nH]c(-c2ccccc2)nc2c1sc1nc3ccccc3n12`, -72% (inactive); for `O=[N+]([O-])c1ccc2c(c1)/C(=N/N=C1c3ccccc3Cc3ccccc31)c1cc([N+](=O)[O-])cc([N+](=O)[O-])c1-2`, 50% (inactive).
For the compound `CC(C)C(C)/C=C\C(C)C1CCC2C3=CC=C4CC(O)CCC4(C)C3CCC21C` (stereo unspecified), the growth inhibition is -2% (inactive).
As to `O=C1Nc2ccc(Br)cc2C1=Nc1ccc2c(c1)OCO2`, the growth inhibition is 15% (inactive).
Still for that read-out and setting: the same measure for `CCCCOCn1c(=O)[nH]c(=O)c2cc(Br)ccc21`: -11% (inactive).
On the same count and under the same terms, the same measure for `Cc1ccc(S/C(=C\C(=O)O)c2ccccc2)cc1`: -2% (inactive); for `O=[N+]([O-])/C=C/c1cc(Cl)c(/C=C/[N+](=O)[O-])cc1Cl`: 32% (inactive).
Still for that read-out and setting: for `Cc1cc(S(=O)(=O)Nc2nnc3cnc4ccccc4n23)c(S)cc1Cl` the value was 3% (inactive).
Consider `O=C(/C=C/c1cc(Cl)cc(Cl)c1O)c1cccc(O)c1`, for which the growth inhibition was 23% (inactive).
On the same count and under the same terms, the same measure for `NC1CCCCC1N.Nc1c(N=Nc2ccc(-c3ccc(N=Nc4cc(S(=O)(=O)[O-])c5ccccc5c4N)cc3)cc2)cc(S(=O)(=O)[O-])c2ccccc12.[OH3+].[OH3+].[Pt+4]`: -1% (inactive); for `COC(=O)CCC(NC(=S)N/N=C(\C)c1ccccn1)C(=O)OC` (stereo unspecified): 2% (inactive).
The same measure, in the same setting: the same measure for `NC(=O)C(=O)NNc1ccccc1`: 4% (inactive).
Still for that read-out and setting: for `COc1cc(C2SCC(=O)N2c2ccc(-c3ccc(-n4c(-c5ccccc5)nc5ccccc5c4=O)cc3)cc2)ccc1O` (stereo unspecified) the value was -2% (inactive); for `COc1ccc(/C=C/c2sc3ccccc3[n+]2CCCCI)cc1OC`, -7% (inactive); for `Cc1c(C(C)C)cc(OCCO)cc1C(C)C`, -3% (inactive).
As for `Cc1cc(NCCCCCCCCNc2cc(C)nc3cc(N)ccc23)c2ccc(N)cc2n1`, the growth inhibition is -20% (inactive).
In the case of `C=C(Cl)COC(=O)Nc1cccc(Cl)c1`, the growth inhibition is -5% (inactive).
Same read-out and setting: the same measure for `CC(=O)OC1CC2C(C)(C)C(=O)C=C[C@]2(C)C2CCC3(C)C(=CCC3[C@H](CO)C[C@H](O)C(=O)C(C)(C)O)[C@]12C` (stereo partly specified): -14% (inactive).
Still for that read-out and setting: the same measure for `COc1ccc(/C=C/C(=O)c2ccccc2)cc1OC`: 3% (inactive); for `COc1c(O)c(C=O)c(Br)c(C=O)c1O`: 0% (inactive); for `O=[N+]([O-])c1cc(Cl)cnc1Br`: -1% (inactive).
Still for that read-out and setting: the same measure for `Cc1ccc2c(c1)C1(SC(C)C(=O)N1c1ccc(Cl)cc1)C(=O)N2` (stereo unspecified): -11% (inactive); for `COc1cc(CSc2ccc(O)cc2)cc(O)c1O`: 8% (inactive).
Take `Cc1ccc2c3ccc4c(c3n(C)c2c1)C(=O)C=CC4=O`: the growth inhibition was -4% (inactive).
The same measure, in the same setting: for `O=C(Nc1ccc(Cl)cc1)Nc1nnc2nc(C(C(=O)c3cccc([N+](=O)[O-])c3Cl)c3nc4nnc(NC(=O)Nc5ccc(Cl)cc5)n4[nH]c3=O)c(=O)[nH]n12` the value was -8% (inactive).
On the same count and under the same terms, the same measure for `O=C(O)C1CC(c2ccccc2)=NN1c1ccccc1` (stereo unspecified): 17% (inactive); for `CCCCc1ccc(-n2c(C)c(COC(=O)NC)c(COC(=O)NC)c2C)cc1`: -1% (inactive).
On the same count and under the same terms, for `CCC(=O)c1cc(C(=O)C(=S)SC)cc(C(=O)C(=S)SC)c1` the value was 69% (inactive); for `CCn1c(O)c(C=Nc2ccccc2)s/c1=N/Nc1nc(-c2ccccc2)cs1`, -11% (inactive); for `Cc1ccccc1N=C(NO)c1ccccc1`, -5% (inactive).
Take `Cc1nc2ccccc2nc1NNc1ccccc1`: the growth inhibition is -2% (inactive).

The values above are taken from PubChem BioAssay (NCI).
